Source: PubChem BioAssay (The Scripps Research Institute Molecular Screening Center)
PME-1 primary = blocks human protein phosphatase methylesterase 1; Q9Y570; recombinant PME-1, FP-Rh probe fluorescence polarization; inhibition, % at 5.9 µM; 320,000 compounds, 0.53% hits; AID 2130;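 active means inhibition above the campaign mean of all compounds plus 3 SD, cut at about 26% in these data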;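 further: competitive labeling of PME-1 active site by serine hydrolase directed probe; inhibitors block probe labeling so polarization falls and inhibition rises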
PAD4 inh = PAD4 (human) enzyme inhibition | Q9UM07 | recombinant PAD4, RCA probe fluorescence polarization | inhibition, % at 6.36 µM | 330,000 compounds, 0.41% hits | AID 485272;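 active means percent inhibition above a cutoff equal to the mean of all tested compounds plus 3 SD, cut at about 15% in these data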
Target sequence (Q9UM07 whole entry, looked up): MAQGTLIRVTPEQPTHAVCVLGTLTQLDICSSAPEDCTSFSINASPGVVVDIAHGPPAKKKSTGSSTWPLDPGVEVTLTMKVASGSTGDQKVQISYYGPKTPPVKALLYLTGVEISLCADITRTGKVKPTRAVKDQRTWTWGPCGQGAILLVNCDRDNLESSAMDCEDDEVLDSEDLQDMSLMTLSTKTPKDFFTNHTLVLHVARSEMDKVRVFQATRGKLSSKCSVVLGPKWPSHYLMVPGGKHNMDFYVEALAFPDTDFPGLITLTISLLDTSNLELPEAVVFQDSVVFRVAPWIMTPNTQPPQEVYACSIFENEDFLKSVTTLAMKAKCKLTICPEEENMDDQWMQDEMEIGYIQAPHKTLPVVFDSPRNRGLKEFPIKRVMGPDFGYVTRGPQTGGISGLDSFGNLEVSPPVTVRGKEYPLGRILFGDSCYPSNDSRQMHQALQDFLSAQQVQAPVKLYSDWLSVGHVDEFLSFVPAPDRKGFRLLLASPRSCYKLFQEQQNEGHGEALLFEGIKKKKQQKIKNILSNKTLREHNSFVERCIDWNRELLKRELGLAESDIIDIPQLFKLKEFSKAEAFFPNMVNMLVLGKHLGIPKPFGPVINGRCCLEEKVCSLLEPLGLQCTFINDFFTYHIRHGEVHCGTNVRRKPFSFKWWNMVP
LYPLA2 counter = blocks human lysophospholipase 2, a PME1 counter-screen; O95372; inhibition, % at 5.9 µM; recombinant LYPLA2, FP-Rh probe fluorescence polarization; 320,000 compounds, 0.38% hits; AID 2177;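 active means inhibition above the screen-wide mean plus 3 SD, limit set per campaign, cut at about 26% in these data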
LYPLA1 counter = blocks human lysophospholipase 1, a PME1 counter-screen. 320,000 compounds, 0.16% hits. inhibition, % at 5.9 µM. recombinant LYPLA1, FP-Rh probe fluorescence polarization. O75608. AID 2174;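 active means inhibition above the mean of all tested compounds plus 3 SD, set per campaign, cut at about 14% in these data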;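 further: inhibitors block serine hydrolase probe labeling of LYPLA1 so polarization falls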
Fam108B inh = counter-screen for RBBP9 inhibitors: inhibitors of mouse Fam108B; 300,000 compounds, 0.33% hits; AID 1947; recombinant Fam108B, FP-Rh probe fluorescence polarization; inhibition, % at 9.51 µM;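 active means inhibition above the screen mean inhibition plus 3 SD, computed separately per campaign, cut at about 18% in these data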;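 further: inhibitors lower polarization as less probe binds the enzyme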
GSTO1 inh = GSTO1 inhibition, counter-screen for RBBP9 inhibitors; P78417; 300,000 compounds, 1.1% hits; inhibition, % at 5.96 µM; recombinant GSTO1, activity-based probe fluorescence polarization;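 active means inhibition above the campaign mean inhibition plus 3 SD, cut at about 35% in these data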
LYPLA2 confirm = LYPLA2 (human) inhibition, confirmation counter-screen; shares compounds with LYPLA2 counter; recombinant LYPLA2, FP-Rh probe fluorescence polarization; inhibition, % at 5.9 µM; 1,100 compounds, 72% hits;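 active means mean inhibition across replicates above the hit cutoff set in the primary screen, cut at about 26% in these data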;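 further: blocked labeling of the enzyme by serine hydrolase FP-Rh probe lowers polarization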
LYPLA2 gel ABPP = LYPLA2 (human) inhibition, late stage results; inhibition, % at 20 µM; shares compounds with LYPLA2 counter; rhLYPLA2 in mouse brain proteome, gel ABPP FP-Rh; 150 compounds, 30% hits;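 active means inhibition of LYPLA2 enzyme probe labeling above about 50%, limit read from the data; inactive means inhibition below that limit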;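 further: loss of FP-Rh probe labeling of the LYPLA2 gel band measured as band density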
Numbers stand for hits; n = inactive; x = not tested or not shown. Hits are enriched below; roughly 1.8% of the tested compounds scored in any of these assays.

SMILES	PME-1 primary	PAD4 inh	LYPLA2 counter	LYPLA1 counter	Fam108B inh	GSTO1 inh	LYPLA2 confirm	others
CCN1CCc2c(sc(NC(=O)c3ccc(C(=O)c4ccccc4)cc3)c2C(N)=O)C1	n	n	26	n	n	n	n
CC1CC1c1ccc(/C=C(\C#N)C(=O)Nc2cccc(Cl)c2Cl)o1 (stereo unspecified)	n	n	n	n	n	n	x
O=[N+]([O-])c1ccc(Oc2ccc(F)cc2)c2ccncc12	n	n	57	n	n	n	54	LYPLA2 gel ABPP=n
Cc1ccc([N+](=O)[O-])c(OCCN2CCC(Cc3ccccc3)CC2)c1	n	n	n	n	n	n	x
C=CCNC(=S)Nc1ccc2nsnc2c1	n	n	n	n	n	n	x
CC(C)(C)C(=O)Nc1ccc(C(=O)Nc2cccc(Oc3ccc(C(=O)O)c(C(=O)O)c3)c2)cc1	n	n	30.9	n	n	n	n
CCOc1cccc(Nc2ccc([N+](=O)[O-])cn2)c1	n	n	28	n	n	n	n
CC(=O)c1ccc(N2CCN(C(=O)c3cc4c(s3)CCCC4)CC2)cc1	n	n	44.0	n	n	n	53.8	LYPLA2 gel ABPP=n
COC(=O)C1=C(CS(=O)(=O)c2ccccc2)NC(=O)NC1c1ccc(OC)c(OC)c1 (stereo unspecified)	n	n	32	n	n	n	n
Cc1cnc(CNC(=O)CC2C(=O)NCCN2Cc2cccc(F)c2F)cn1 (stereo unspecified)	n	n	n	n	n	n	x
COc1ccc(C(=O)NC(=S)Nc2ccc(NC(=O)c3ccco3)cc2)cc1[N+](=O)[O-]	n	n	n	n	n	n	x
O=C(NCC1CCCO1)c1cccc(NS(=O)(=O)c2ccc(Br)cc2)c1 (stereo unspecified)	n	n	n	n	n	n	x
CC(C)CC(NC(=O)c1cccs1)c1nnc(SCc2ccc(Cl)c(Cl)c2)n1C (stereo unspecified)	n	n	n	n	n	n	x
CCOC(=O)C1CCN(C(=O)CNC(=O)Cn2c(C)cc3ccccc3c2=O)CC1	n	n	29	n	n	n	n
O=C(c1cc(COc2ccc(F)cc2Cl)on1)N1CCCC(OCc2cccnc2)C1 (stereo unspecified)	n	n	n	n	n	n	x
CC(=O)N1CCN(C(=O)c2ccc3oc(CCCc4ccccc4)nc3c2)CC1	n	n	n	n	n	n	x
Cc1cc(Oc2cc(N)cc([N+](=O)[O-])c2)ccc1Cl	n	n	42	n	n	n	39
CN(Cc1nc(-c2ccncc2)no1)S(=O)(=O)c1ccc(Cl)cc1	n	n	28	n	n	n	30
CCOC(=O)C1CCN(C2=NC(=O)/C(=C/c3ccc(Cl)cc3)S2)CC1	n	n	31.1	n	n	n	34.7
COc1ccc(-c2noc3c2-c2nc(-c4ccc(C)cc4)sc2CC3)cc1	n	n	40	n	n	n	n
COC(=O)CSc1nccc(C)n1	n	n	44	n	n	n	n
COc1ccc(N2CCN(C(=O)c3cc4c(s3)-c3ccccc3S(=O)(=O)C4)CC2)cc1	n	n	89	n	n	n	97	LYPLA2 gel ABPP=100
CC(C)(C)c1nnc(N/N=C/c2ccccc2O)n(N)c1=O	n	n	n	n	n	n	x
COc1ccc(CCNC(=S)N2CCC(C(=O)c3ccc(F)cc3)CC2)cc1OC	n	n	27	n	n	n	31
CC(=O)c1ccc(N2CCN(C(=O)C3CCN(S(=O)(=O)Cc4ccccc4)CC3)CC2)cc1	n	n	36	n	n	n	33
SMILES	PME-1 primary	PAD4 inh	LYPLA2 counter	LYPLA1 counter	Fam108B inh	GSTO1 inh	LYPLA2 confirm	others
Cn1c(=O)oc2cc(S(=O)(=O)N3CCC(C(=O)N4CCN(c5ccc(F)cc5)CC4)CC3)ccc21	n	n	44	n	n	n	39
Cn1c(=O)c2c(ncn2CC(=O)N/N=C/C(Br)=C/c2ccccc2)n(C)c1=O	n	n	27	n	n	n	39
CCOc1ccc(/C=N/NC(=O)c2nnn(-c3nonc3N)c2-c2ccc(OCC)cc2)cc1	n	n	n	n	n	n	x
CC(C)(C)C(=O)Nc1ccc(C(=O)Nc2cc(NC(=O)c3ccc(NC(=O)C(C)(C)C)cc3)cc(C(=O)O)c2)cc1	n	n	n	n	n	n	x
COc1ccc2nc(SCC(=O)Nc3ccc4c(c3)OCCO4)[nH]c2c1	n	n	n	n	n	n	x
Clc1ccc(Oc2cccc(/C=N/n3cnnc3)c2)cc1	n	n	37	n	n	n	32
Cc1cc(/C=C2\SC(=S)NC2=O)c(C)n1-c1ccccc1	n	n	n	n	n	n	x
Cc1sc2ncnc(Sc3ccccc3C(=O)O)c2c1C	n	n	n	n	n	n	x
Cc1ccc(Nc2nc(-c3sc(C)nc3C)cs2)cc1	n	n	n	n	n	n	x
CCCCCN1CC(=O)N2Cc3[nH]c4ccccc4c3C[C@H]2C1=O	n	n	55.8	n	n	n	56.0	LYPLA2 gel ABPP=n
OCCN(CCO)c1ccc2ccccc2c1	n	n	n	n	n	n	x
COc1ccc(N2C(=O)CSC23C(=O)N2c4c(cccc43)C(C)=CC2(C)C)cc1 (stereo unspecified)	n	n	n	n	n	n	x
O=C(Nc1ccc([N+](=O)[O-])cc1)c1ccc(Cn2cc([N+](=O)[O-])cn2)cc1	n	n	46	n	n	n	49
CCN=C1SC(C(=O)Nc2cccc(Br)c2)CC(=O)N1CC (stereo unspecified)	n	n	26	n	n	n	26
O=S(=O)(c1ccc(-c2csc(Nc3ccc(Br)cc3)n2)cc1)N1CCCC1	37.6	n	53.4	n	n	n	n
COc1ccc(C(=O)N2CCc3cc(OC)c(OC)cc3C2)cc1OC	n	n	n	n	n	n	x
Cc1ccc(Cl)cc1N1CCN(C(=O)CNC(=O)c2ccc(Br)o2)CC1	n	n	n	n	x	x	x
COc1ccccc1C(=O)NC(CCSC)C(=O)NNC(=O)C(C)Oc1ccccc1F (stereo unspecified)	n	n	n	n	x	x	x
Cc1ccc(NC(=O)CN2C(=O)S/C(=C\c3cc(C)n(-c4cccc(C(=O)O)c4)c3C)C2=O)cc1	n	n	48	n	n	n	43
Cc1ccc(NC(=O)CN2C(=O)S/C(=C\c3ccc(-c4cccc(C(=O)O)c4C)o3)C2=O)cc1	n	n	n	n	n	n	x
